Source: PubChem BioAssay (NCATS)
Records with an inconclusive call do not appear. Calls of active or inactive are those of the source. Unless noted, calls come from the whole dose curve; as a rule, active = well fitted curve in either direction with a large enough effect (not every such curve was filed as active); inconclusive = small, poorly fitted or top-dose-only effect, or another doubt; inactive = flat fitted curve, though single readings scatter.

Tests used:
[1] = target: Lysosomal acid glucosylceramidase (Homo sapiens) (UniProt P04062); experiment: Glucocerebrosidase-p2 (AID 348; in the data active = potency below about 10 µM; note: potency is the fitted concentration of half-maximal effect); conditions: purified GBA, blue fluorogenic substrate, 40 min
Method in brief: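 Compounds titrated from 0.6 nM upwards against 0.2 nM enzyme in pH 5.9 citric acid/KH2PO4, taurocholate, tween-20; blue fluorogenic substrate 80 uM, 40 min room temperature, stopped and read Ex 365/Em 440 for AC50.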

[2] = AP1 Signaling Pathway (AID 357); conditions: ME-180 AP-1-bla reporter, EGF-induced, beta-lactamase ratio, 5 h; at 7.69 µM (top of the series) unless noted;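 note: ME-180 reporter cells stimulated with EGF at its EC50 level; % is set by controls: 0 for no effect and ±100 for the full control effect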
Method in brief: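 First, ME-180 AP-1-bla cells were cultured overnight at 37 °C in low-serum Opti-MEM. Next, titrated compounds with EC50 EGF were incubated 5 hours. Finally, CCF4 was added for 2.5 hours and the 460/530 nm ratio recorded.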

[3] = target: Cytochrome P450 1A2 (Homo sapiens) (UniProt P05177); experiment: p450-cyp1a2 (AID 410; calls by dose curve; note: potency is the fitted concentration of half-maximal effect); conditions: recombinant CYP1A2, luciferin-ME demethylation, luminescence; series mostly up to 57 µM
Method in brief: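 Luminescent readout of luciferin formed from Luciferin-ME by human CYP1A2; data normalized against complete inhibition by 57 uM furafylline. Enzyme 20nM, substrate 100uM at Km, 100mM KPO4 buffer, 60 min reaction at room temperature.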

[4] = NFAT Signaling Pathway (AID 444); conditions: Jurkat NFAT-bla M1, carbachol, beta-lactamase ratio, 5 h; at 7.69 µM (top of the series) unless noted;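 note: carbachol stimulus at about its EC50 of 1 µM final; % is set by controls: 0 for no effect and ±100 for the full control effect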
Method in brief: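 Jurkat cells with NFAT-driven β-lactamase reporter and co-expressed M1 receptor, stimulated with carbachol (final 1 uM, ~EC50), compound titration, 5 h at 37 °C. CCF4 loaded 1 h at RT; 460/530 nm ratio gave %activity and AC50.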

[5] = Stat Signaling Pathway (AID 446); conditions: ME-180 SIE beta-lactamase reporter, IL-6 stimulated, 5 h; at 7.69 µM (top of the series) unless noted;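 note: ME-180 cervical cancer cells given 40 pM IL-6 alongside compound; SIE-controlled beta-lactamase reporter measured as 460/530 nm FRET emission ratio; % is set by controls: 0 for no effect and ±100 for the full control effect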
Method in brief: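 Screening format detects activators and inhibitors alike: ME-180 SIE-bla cells stimulated at 40 pM IL-6 for 5 hrs with compound, then dual-emission beta-lactamase read at 405 nm excitation.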

[6] = target: Glucocorticoid receptor (Homo sapiens) (UniProt P04150); experiment: GR-GFP Redistribution (AID 450;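 active = compounds whose dose series gives a full or clear partial fitted curve of increased nuclear translocation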; note: potency is the fitted concentration of half-maximal effect); conditions: U2OS GR-GFP nuclear translocation, laser cytometry, 2 h
[7] = target: Glucocorticoid receptor (Homo sapiens) (UniProt P04150); experiment: GR-EFC Redistribution (AID 451; calls by dose curve; note: potency is the fitted concentration of half-maximal effect); conditions: CHO-K1 GR-EFC translocation, beta-gal luminescence, 2 h
Method in brief: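 CHO-K1 cells expressing nuclear EA and GR-ED fragments of b-gal; compounds titrated up to 46 uM final, 2 h at 37 C. GR nuclear translocation read as complemented b-gal luminescence after 1 h RT detection.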

[8] = target: Mitogen-activated protein kinase 10 (Mus musculus) (UniProt Q61831); experiment: JNK3 AlphaScreen Assay (AID 530); conditions: JNK3 lysate, c-Jun phosphorylation; series mostly up to 57.1 µM;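 note: kinase came from lysate of stimulated human HepG2 cells; signal reports phosphorylation of biotinylated GST-cJun 1-79 at Ser73 with 10 µM ATP; % is set by controls: 0 for no effect and ±100 for the full control effect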
Method in brief: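 Pre-activated (IL-1β/TNFα) JNK3 in HepG2 lysates phosphorylates biotin-GST-cJun(1-79), 10 uM ATP; anti-phospho-cJun(Ser73) AlphaScreen read at room temperature, pH 7.6 Tris buffer. Compounds pre-incubated 15 min as titrations.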

[9] = target: 3',5'-cyclic-AMP phosphodiesterase 4B (Homo sapiens) (UniProt Q07343); experiment: qHTS Assay for Inhibitors of PDE-IV (AID 607; active = well fitted activation curve with a large enough effect in the main read-out, with a control signal flat, not every such curve was filed as active; note: % of control where 0% means no effect); conditions: HEK293 ACTOne CNG channel cells, membrane potential fluorescence; series mostly up to 22.9 µM
Method in brief: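 The readout is membrane depolarisation from a cAMP-sensing CNG channel, detected with a potential dye at ex 535/em 590. Cells were HEK293-derived (endogenous PDE-IV) at 1000 cells/well, titrated up to 22.9 uM final.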

[10] = target: Cytochrome P450 3A4 (Homo sapiens) (UniProt P08684); experiment: qHTS Assay for Activators of Cytochrome P450 3A4 (AID 885; active = well fitted curve in the direction sought with a large enough effect; an effect the other way counts as inactive or inconclusive; note: nearly all actives have a fitted effect of over 65% in size); conditions: recombinant CYP3A4, Luciferin-PPXE luminescence, 60 min; series mostly up to 57.1 µM
Method in brief: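 Steps: enzyme/substrate mix dispensed; compound added, 10 min RT; NADPH regeneration solution added, 60 min RT; luciferin detection buffer stops reaction; 20 min later luminescence measured.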

[11] = Primary qHTS for small molecule stabilizers of the endoplasmic reticulum resident proteome: Secreted ER Calcium Modulated Protein (SERCaMP) assay (AID 1508630; active = well fitted curve in the direction sought with a large enough effect; an effect the other way counts as inactive or inconclusive; note: % is set by controls: 0 for no effect and ±100 for the full control effect); conditions: SH-SY5Y GLuc-SERCaMP (Gaussia luciferase released on ER calcium loss) secretion, thapsigargin, luminescence; series mostly up to 38.4 µM
Method in brief: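 GLuc-SERCaMP-expressing SH-SY5Y cells, pretreated 16 h with compound, are challenged with thapsigargin to empty ER calcium stores; after 4 h, coelenterazine is added directly to the medium and luminescence is imaged.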

[12] = qHTS Assay for Identification of Small Molecule Agonists for Hypoxia Response Element Signaling Pathway (AID 914; active = well fitted activation curve with a large enough effect in the signal ratio, with a control signal flat, not every such curve was filed as active; the % refers to the signal ratio; note: % of control where 0% means no effect); conditions: ME-180 (cervical carcinoma) HRE-bla reporter, beta-lactamase ratio, CoCl2, 17 h; activation: stronger effect = higher value
Method in brief: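 A beta-lactamase reporter under hypoxia response element control in ME-180 cells served as the system. Compound titrations plus EC50 CoCl2 ran 17 h at 37 degrees Celsius; AC50 values were fitted from %Activity.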

[13] = target: Cytochrome P450 3A4 (Homo sapiens) (UniProt P08684); experiment: qHTS Assay for Inhibitors and Substrates of Cytochrome P450 3A4 (AID 884; active = well fitted curve in the direction sought with a large enough effect; an effect the other way counts as inactive or inconclusive; note: potency is the fitted concentration of half-maximal effect; nearly all actives have a fitted effect of over 50% in size); conditions: recombinant CYP3A4, Luciferin-PPXE luminescence; series mostly up to 57.1 µM
Method in brief: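 20 nM human CYP3A4 with 25 uM Luciferin-PPXE (at KM) in 200 mM KPO4, preincubated 10 min with compound; NADPH regeneration started a 60 min RT reaction. Luciferin detected by luminescence, normalized to 57 uM ketoconazole as full inhibition.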

[14] = Confirmation and Secondary Assay for Modulators of Hemoglobin Beta Chain Splicing at IVS2 654 locus (AID 910; active = well fitted curve in the direction sought with a large enough effect; an effect the other way counts as inactive or inconclusive;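 note: HeLa cells stably carrying EGFP split by mutant beta-globin IVS2-654 intron; % of control where 0% means no effect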); conditions: HeLa EGFP-654 splicing reporter, GFP fluorescence, 48 h; series mostly up to 38.3 µM
Method in brief: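 HeLa cells stably expressing EGFP interrupted by β-globin IVS2-654 intron, seeded overnight in Opti-MEM/2% FCS, then treated 2 days at 37 °C. Restored splicing read as total peak GFP intensity per well by laser scanning cytometry (488 nm excitation, 500–520 nm emission); 500 nM antisense PNA as control.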

[15] = Confirmation and Secondary Assay for Modulators of Hemoglobin Beta Chain Splicing at IVS2 705 locus (AID 930; active = well fitted curve in the direction sought with a large enough effect; an effect the other way counts as inactive or inconclusive;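 note: HeLa cells stably expressing the EGFP-705 splicing reporter; GFP fluorescence per well restored by corrected splicing of the IVS2-705 intron in EGFP; % of control where 0% means no effect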); conditions: HeLa EGFP-705 splicing reporter, GFP fluorescence, 48 h; series mostly up to 38.3 µM
Method in brief: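 Fluorescence gain (488 nm laser, 500-520 nm PMT) reflects restored correct splicing of a mutant IVS2-705 intron inside EGFP in stably transfected HeLa cells after 2-day compound treatment.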

[16] = target: Ubiquitin carboxyl-terminal hydrolase 1 (Homo sapiens) (UniProt O94782); experiment: Inhibitors of USP1/UAF1: Pilot qHTS (AID 504865; active = well fitted curve in the direction sought with a large enough effect; an effect the other way counts as inactive or inconclusive;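 note: rhodamine fluorescence freed from ubiquitin-rhodamine substrate followed over time; top concentration of the series differs between compounds; % is set by controls: 0 for no effect and ±100 for the full control effect; nearly all actives have a fitted effect of over 35% in size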); conditions: purified USP1/UAF1, Ub-rhodamine cleavage fluorescence; series mostly up to 54.9 µM
Method in brief: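 USP1/UAF1 complex at 1 nM preincubated 15 min at room temperature with compound, then Ub-Rho substrate added at 150 nM final. Fluorescence (480/540 nm) read kinetically in 50 mM HEPES pH 7.8, 0.5 mM EDTA, 1 mM TCEP, 0.1 mg/ml BSA, 0.01% Tween-20.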

[17] = target: Cytochrome P450 2C9 (Homo sapiens) (UniProt P11712); experiment: qHTS Assay for Inhibitors and Substrates of Cytochrome P450 2C9 (AID 883; active = well fitted curve in the direction sought with a large enough effect; an effect the other way counts as inactive or inconclusive; note: potency is the fitted concentration of half-maximal effect; nearly all actives have a fitted effect of over 60% in size); conditions: recombinant CYP2C9, luciferin-H luminescence, 60 min; series mostly up to 57.1 µM
Method in brief: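 Human CYP2C9 (10nM) with Luciferin-H at 100uM (its KM) in 25mM KPO4; compound preincubated 10 min at 37C, then NADPH regeneration for 60 min at 37C. Luciferin read by luminescence after detection reagent; normalized to 57uM sulphaphenazole as full inhibition.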

Chain of Cytochrome P450 1A2 (Homo sapiens) (P05177 whole entry, looked up): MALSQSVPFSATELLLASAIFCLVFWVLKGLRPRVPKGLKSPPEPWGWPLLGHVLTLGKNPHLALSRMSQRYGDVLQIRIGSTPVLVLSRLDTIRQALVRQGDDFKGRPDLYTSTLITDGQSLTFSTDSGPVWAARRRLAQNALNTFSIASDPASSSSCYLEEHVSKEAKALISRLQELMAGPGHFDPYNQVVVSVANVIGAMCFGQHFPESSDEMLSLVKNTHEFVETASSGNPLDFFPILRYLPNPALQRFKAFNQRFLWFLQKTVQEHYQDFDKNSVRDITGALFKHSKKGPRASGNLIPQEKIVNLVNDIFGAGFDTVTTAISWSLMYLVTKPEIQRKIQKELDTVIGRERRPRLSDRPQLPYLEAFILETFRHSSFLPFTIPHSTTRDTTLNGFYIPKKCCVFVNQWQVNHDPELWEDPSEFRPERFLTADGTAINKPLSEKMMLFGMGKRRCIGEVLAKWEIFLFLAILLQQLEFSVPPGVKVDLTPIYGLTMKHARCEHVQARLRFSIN
Chain of Cytochrome P450 3A4 (Homo sapiens) (P08684 whole entry, looked up): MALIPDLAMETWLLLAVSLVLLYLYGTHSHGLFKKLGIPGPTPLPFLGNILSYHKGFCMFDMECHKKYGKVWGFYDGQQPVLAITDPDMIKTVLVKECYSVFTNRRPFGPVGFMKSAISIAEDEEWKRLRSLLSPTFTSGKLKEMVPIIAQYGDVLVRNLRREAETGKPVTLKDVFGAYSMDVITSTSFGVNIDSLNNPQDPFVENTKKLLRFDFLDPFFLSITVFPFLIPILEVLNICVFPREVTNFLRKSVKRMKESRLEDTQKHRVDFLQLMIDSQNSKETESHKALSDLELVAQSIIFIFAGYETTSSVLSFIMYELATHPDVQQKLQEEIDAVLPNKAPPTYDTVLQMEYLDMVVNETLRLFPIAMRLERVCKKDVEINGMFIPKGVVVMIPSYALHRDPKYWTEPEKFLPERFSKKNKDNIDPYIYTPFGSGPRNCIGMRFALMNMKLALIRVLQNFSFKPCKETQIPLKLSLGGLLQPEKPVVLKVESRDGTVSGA
Chain of Lysosomal acid glucosylceramidase (Homo sapiens) (P04062 whole entry, looked up): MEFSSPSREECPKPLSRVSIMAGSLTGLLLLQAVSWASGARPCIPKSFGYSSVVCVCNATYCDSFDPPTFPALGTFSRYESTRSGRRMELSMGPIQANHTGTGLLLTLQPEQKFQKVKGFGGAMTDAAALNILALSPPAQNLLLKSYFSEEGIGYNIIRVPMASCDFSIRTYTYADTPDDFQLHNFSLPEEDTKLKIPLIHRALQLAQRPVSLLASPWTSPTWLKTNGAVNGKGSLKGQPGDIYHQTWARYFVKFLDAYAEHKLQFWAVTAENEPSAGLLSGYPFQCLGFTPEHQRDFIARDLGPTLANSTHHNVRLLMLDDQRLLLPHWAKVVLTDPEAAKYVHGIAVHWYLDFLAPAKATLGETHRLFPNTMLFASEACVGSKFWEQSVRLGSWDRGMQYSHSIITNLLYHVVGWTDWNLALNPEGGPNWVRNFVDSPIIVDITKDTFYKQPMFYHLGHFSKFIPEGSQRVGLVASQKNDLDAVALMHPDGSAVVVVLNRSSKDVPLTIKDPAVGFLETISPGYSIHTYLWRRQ
Chain of Glucocorticoid receptor (Homo sapiens) (P04150 whole entry, looked up, the tested form may be a part): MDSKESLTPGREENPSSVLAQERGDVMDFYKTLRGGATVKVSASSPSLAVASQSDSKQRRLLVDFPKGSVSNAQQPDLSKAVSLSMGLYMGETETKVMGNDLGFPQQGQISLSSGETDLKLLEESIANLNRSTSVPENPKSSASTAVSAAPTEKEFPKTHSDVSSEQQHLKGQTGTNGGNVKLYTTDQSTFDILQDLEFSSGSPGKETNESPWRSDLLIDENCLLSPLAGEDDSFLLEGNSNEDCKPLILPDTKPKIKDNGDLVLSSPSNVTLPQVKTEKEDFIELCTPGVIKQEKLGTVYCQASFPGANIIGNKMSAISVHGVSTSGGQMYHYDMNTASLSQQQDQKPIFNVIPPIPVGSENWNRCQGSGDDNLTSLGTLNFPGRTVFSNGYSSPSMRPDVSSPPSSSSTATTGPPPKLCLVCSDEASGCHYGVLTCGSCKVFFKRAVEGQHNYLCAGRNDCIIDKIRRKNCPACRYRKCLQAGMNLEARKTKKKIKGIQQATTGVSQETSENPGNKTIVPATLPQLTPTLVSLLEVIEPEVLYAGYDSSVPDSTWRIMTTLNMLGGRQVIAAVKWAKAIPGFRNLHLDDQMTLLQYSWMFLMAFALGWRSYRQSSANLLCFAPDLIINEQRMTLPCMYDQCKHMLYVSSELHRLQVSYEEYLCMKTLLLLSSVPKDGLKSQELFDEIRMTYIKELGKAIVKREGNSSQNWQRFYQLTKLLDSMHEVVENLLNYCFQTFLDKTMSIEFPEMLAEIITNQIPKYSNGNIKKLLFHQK
Chain of 3',5'-cyclic-AMP phosphodiesterase 4B (Homo sapiens) (Q07343 whole entry, looked up): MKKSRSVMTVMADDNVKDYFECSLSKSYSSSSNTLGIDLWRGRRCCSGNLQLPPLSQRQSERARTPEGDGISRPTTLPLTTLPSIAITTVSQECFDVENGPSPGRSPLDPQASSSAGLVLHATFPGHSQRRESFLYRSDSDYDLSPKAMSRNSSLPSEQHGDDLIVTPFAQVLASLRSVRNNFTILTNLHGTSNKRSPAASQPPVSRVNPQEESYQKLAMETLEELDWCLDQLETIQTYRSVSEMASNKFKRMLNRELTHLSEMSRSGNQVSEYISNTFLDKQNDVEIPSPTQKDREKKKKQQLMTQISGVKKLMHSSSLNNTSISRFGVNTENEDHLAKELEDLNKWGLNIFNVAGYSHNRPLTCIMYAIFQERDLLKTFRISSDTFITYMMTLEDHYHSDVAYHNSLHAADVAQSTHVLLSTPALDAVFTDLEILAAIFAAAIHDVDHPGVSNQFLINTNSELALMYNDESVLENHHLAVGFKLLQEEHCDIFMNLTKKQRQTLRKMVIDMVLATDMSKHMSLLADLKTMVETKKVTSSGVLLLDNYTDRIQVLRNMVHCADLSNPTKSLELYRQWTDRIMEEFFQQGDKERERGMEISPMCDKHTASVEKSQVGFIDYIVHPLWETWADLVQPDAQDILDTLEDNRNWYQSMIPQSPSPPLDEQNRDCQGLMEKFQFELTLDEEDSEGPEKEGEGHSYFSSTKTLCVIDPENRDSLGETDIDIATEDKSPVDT
Chain of Cytochrome P450 2C9 (Homo sapiens) (P11712 whole entry, looked up): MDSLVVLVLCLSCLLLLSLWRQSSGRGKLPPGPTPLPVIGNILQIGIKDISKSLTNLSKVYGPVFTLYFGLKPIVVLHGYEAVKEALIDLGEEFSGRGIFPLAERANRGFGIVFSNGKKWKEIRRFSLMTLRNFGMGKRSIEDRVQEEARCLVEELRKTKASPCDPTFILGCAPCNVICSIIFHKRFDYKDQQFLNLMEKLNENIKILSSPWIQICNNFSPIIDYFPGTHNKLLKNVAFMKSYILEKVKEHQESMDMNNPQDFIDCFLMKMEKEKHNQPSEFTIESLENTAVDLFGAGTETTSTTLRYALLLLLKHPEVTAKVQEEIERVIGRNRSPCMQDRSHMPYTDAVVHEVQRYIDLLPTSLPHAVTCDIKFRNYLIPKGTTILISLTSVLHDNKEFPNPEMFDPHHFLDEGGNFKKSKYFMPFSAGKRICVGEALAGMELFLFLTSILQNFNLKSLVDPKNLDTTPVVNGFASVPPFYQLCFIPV
Chain of Ubiquitin carboxyl-terminal hydrolase 1 (Homo sapiens) (O94782 whole entry, looked up): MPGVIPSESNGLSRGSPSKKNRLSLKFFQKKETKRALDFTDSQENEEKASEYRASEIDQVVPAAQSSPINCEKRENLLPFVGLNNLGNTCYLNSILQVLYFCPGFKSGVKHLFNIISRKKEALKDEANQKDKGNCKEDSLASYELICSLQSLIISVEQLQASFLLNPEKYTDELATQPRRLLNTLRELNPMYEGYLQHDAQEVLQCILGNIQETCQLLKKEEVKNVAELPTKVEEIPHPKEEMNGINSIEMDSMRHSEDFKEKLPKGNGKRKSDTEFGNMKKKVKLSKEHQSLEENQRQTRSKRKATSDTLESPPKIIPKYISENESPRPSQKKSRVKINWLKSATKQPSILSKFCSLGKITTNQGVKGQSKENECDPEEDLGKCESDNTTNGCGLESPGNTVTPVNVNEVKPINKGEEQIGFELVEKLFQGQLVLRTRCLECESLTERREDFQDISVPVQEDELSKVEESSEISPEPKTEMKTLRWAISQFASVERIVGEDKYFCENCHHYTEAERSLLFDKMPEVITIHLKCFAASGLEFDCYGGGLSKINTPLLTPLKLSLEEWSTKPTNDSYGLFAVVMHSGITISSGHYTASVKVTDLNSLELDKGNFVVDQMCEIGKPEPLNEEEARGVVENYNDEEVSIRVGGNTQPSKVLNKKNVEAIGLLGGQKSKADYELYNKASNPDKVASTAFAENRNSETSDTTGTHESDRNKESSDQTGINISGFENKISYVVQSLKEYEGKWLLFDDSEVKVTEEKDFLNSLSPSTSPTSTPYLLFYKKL

Cc1nc2cnc(N(C)C)nc2n(C)c1=O
active: Potency [3] 3.98 µM
inactive: Potency [1] > 11.4 µM | activity change, negative = inhibition [2] -9.37% | activity change, negative = inhibition [4] -9.43% | activity, negative = inhibition [5] 0.339% | Potency [6] > 9.22 µM | Potency [7] > 46 µM | Potency [8] | Potency [9] | Potency [10] | outcome [11]

CN(C)c1ncc2nc(-c3ccc(F)cc3)c(=O)n(CCC#N)c2n1
inactive: Potency [1] > 11.4 µM | activity change, negative = inhibition [2] 4.59% | activity change, negative = inhibition [4] 8.55% | activity, negative = inhibition [5] 23.5% | Potency [6] > 9.22 µM | Potency [7] > 46 µM | Potency [8] | Potency [9] | outcome [11]
active: Potency [3] 1.26 µM

COCCn1c(=O)c(-c2ccc(F)c(F)c2)nc2cncnc21
inactive: Potency [1] > 11.4 µM | activity change, negative = inhibition [2] -26.5% | activity change, negative = inhibition [4] -12.1% | activity, negative = inhibition [5] 0.716% | Potency [6] > 9.22 µM | Potency [7] > 46 µM | Potency [8] | Potency [9] | Potency [10] | outcome [11]
active: Potency [3] 0.251 µM

COc1ccc(-n2c(=O)c(C)nc3cnc(N(C)C)nc32)cc1
active: Potency [3] 6.31 µM
inactive: Potency [1] > 11.4 µM | activity change, negative = inhibition [2] -8.91% | activity change, negative = inhibition [4] 5.39% | activity, negative = inhibition [5] -5.54% | Potency [6] > 9.22 µM | Potency [7] > 46 µM | Potency [8] | Potency [9] | Potency [10] | outcome [11]

N#Cc1cccc(-c2nc3cnc(Nc4ccccc4)nc3n(C[C@H]3CCCO3)c2=O)c1
active: Potency [3] 2 µM
inactive: Potency [1] > 11.4 µM | activity change, negative = inhibition [2] -18.6% | activity change, negative = inhibition [4] -9.05% | activity, negative = inhibition [5] -7.94% | Potency [6] > 9.22 µM | Potency [7] > 46 µM | Potency [8] | Potency [9] | outcome [11]

Cn1c(=O)c(CCc2ccccc2)nc2cncnc21
inactive: Potency [1] > 11.4 µM | activity change, negative = inhibition [2] -10.9% | activity change, negative = inhibition [4] -3.66% | activity, negative = inhibition [5] -13.2% | Potency [6] > 9.22 µM | Potency [7] > 46 µM | Potency [8] | Potency [9] | Potency [10] | outcome [11]
active: Potency [3] 7.94 µM

O=c1c(CCc2ccccc2)nc2cncnc2n1C1CC1
inactive: Potency [1] > 11.4 µM | activity change, negative = inhibition [2] -0.738% | activity change, negative = inhibition [4] -8.26% | activity, negative = inhibition [5] -4.39% | Potency [6] > 9.22 µM | Potency [7] > 46 µM | Potency [8] | Potency [9] | Potency [10] | activation [12] 6.89% | outcome [11]
active: Potency [3] 6.31 µM

COc1ccc(-n2c(=O)c(C)nc3cnc(Nc4ccccc4)nc32)cc1
inactive: Potency [1] > 11.4 µM | activity change, negative = inhibition [2] -25% | activity change, negative = inhibition [4] 0.929% | activity, negative = inhibition [5] -5.94% | Potency [6] > 9.22 µM | Potency [7] > 46 µM | Potency [8] | Potency [9] | Potency [10] | outcome [11]
active: Potency [3] 5.01 µM

COc1cccc(-c2nc(NCc3cnc(C)cn3)c3ccccc3n2)c1
active: Potency [3] 0.398 µM | Potency [13] 2.51 µM
inactive: Potency [1] > 11.4 µM | activity change, negative = inhibition [2] -17.2% | activity change, negative = inhibition [4] 20.9% | activity, negative = inhibition [5] -10.4% | Potency [6] > 46 µM | Potency [7] > 46 µM | Potency [8] | Potency [10] | Potency [14] | activation [12] 6.27% | outcome [15] | Potency [16] | outcome [11]

COCCn1c(=O)c(-c2cc(F)cc(F)c2)nc2cnc(Oc3cccc(Cl)c3)nc21
inactive: Potency [1] > 11.4 µM | activity change, negative = inhibition [2] 30.2% | activity change, negative = inhibition [4] -9.31% | activity, negative = inhibition [5] 24.9% | Potency [6] > 9.22 µM | Potency [7] > 46 µM | Potency [8] | Potency [9] | Potency [10] | outcome [11]
active: Potency [3] 5.01 µM | Potency [17] 3.98 µM

COCCn1c(=O)c(-c2ccc(Cl)cc2)nc2cnc(Oc3ccccc3)nc21
inactive: Potency [1] > 11.4 µM | activity change, negative = inhibition [2] -8.55% | activity change, negative = inhibition [4] 17.4% | activity, negative = inhibition [5] -10% | Potency [6] > 9.22 µM | Potency [7] > 46 µM | Potency [8] | Potency [9] | Potency [10] | outcome [11]
active: Potency [3] 0.794 µM | Potency [17] 7.94 µM

COc1ccc(Oc2ncc3nc(C)c(=O)n(CCC#N)c3n2)cc1
active: Potency [3] 25.1 µM
inactive: Potency [1] > 11.4 µM | activity change, negative = inhibition [2] -15.5% | activity change, negative = inhibition [4] 8.56% | activity, negative = inhibition [5] -12.9% | Potency [6] > 9.22 µM | Potency [7] > 46 µM | Potency [8] | Potency [9] | outcome [11]

COc1ncc2ncc(=O)n(CCC#N)c2n1
inactive: Potency [1] > 11.4 µM | activity change, negative = inhibition [2] 1.28% | activity change, negative = inhibition [4] -1.77% | activity, negative = inhibition [5] -9.79% | Potency [6] > 9.22 µM | Potency [7] > 46 µM | Potency [8] | Potency [9] | outcome [11]
active: Potency [3] 20 µM
